Test results as given in PubChem BioAssay AID1438 (Sanford-Burnham Center for Chemical Genomics, 2008).
The campaign covered roughly 2,200 compounds. About 45 (2%) were called active. A selection follows. Measured potencies and affinities stand elsewhere. A number with no mark means an inactive call. No rule for the calls is given here.

What follows are compounds tested against Runt-related transcription factor 1 (Homo sapiens) + Core-binding factor subunit beta (Homo sapiens) (UniProt Q01196+Q13951) (assay: inhibitors of RUNX1 Runt–CBFb-SMMHC binding, biochemical, TR-FRET (AID 1438)). Conditions: TR-FRET Runt domain–CBFb-SMMHC binding, at 20 µM, active compounds read high.
Chain of Runt-related transcription factor 1 (Homo sapiens) + Core-binding factor subunit beta (Homo sapiens) (Q01196 whole entry, looked up, the tested form may be a part): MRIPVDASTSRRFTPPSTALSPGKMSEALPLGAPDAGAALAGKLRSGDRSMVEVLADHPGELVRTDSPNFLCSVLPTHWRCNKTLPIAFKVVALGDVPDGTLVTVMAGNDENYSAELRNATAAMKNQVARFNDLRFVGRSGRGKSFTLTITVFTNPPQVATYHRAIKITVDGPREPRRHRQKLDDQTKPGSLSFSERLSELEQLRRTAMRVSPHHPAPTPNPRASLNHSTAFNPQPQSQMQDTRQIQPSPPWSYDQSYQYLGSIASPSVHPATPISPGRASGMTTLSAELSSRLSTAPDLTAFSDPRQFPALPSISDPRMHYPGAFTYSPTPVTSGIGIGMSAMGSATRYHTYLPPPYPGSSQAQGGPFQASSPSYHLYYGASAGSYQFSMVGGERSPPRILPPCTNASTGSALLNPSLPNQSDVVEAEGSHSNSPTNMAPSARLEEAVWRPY
Chain of Runt-related transcription factor 1 (Homo sapiens) + Core-binding factor subunit beta (Homo sapiens) (Q13951 whole entry, looked up, the tested form may be a part): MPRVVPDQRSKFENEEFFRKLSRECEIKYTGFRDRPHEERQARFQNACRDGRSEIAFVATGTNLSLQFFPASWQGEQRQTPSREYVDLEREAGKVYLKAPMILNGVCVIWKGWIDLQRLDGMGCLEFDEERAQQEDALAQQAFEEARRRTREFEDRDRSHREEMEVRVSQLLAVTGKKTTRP

Compound	inhibition
COCCCn1c(=NC(=O)c2ccncc2)c(C#N)cc2c(=O)n3cccc(C)c3nc21	14%
O=C(Nc1nc2c(s1)CN(Cc1ccccc1)CC2)C1CCCC1	-11.2%
Cc1c2c(n3c(nc4ccccc43)c1C#N)N(CCCN(C)C)CC2	-5.5%
CCC(C)(C)n1nnnc1C(c1cc2cc3c(cc2[nH]c1=O)OCO3)N1CCN(C)CC1 (stereo not given)	39.5%
Cc1ccccc1OCCn1cc(/C=C(\C#N)C(=O)NCc2ccco2)c2ccccc21	20.8%
CC(=O)N1c2ccccc2C2(O)N=C(C)SC12 (stereo not given)	28.9%
O=C(Cn1c2ccccc2c(=O)c2ccccc21)Nc1ccccc1F	-15.4%
CCOC(=O)C1=C(Cc2ccc(C)cc2)C(=O)c2ccccc2C1=O	45.1%
COc1cc(/C=C/C(=O)OCC(=O)Nc2ccccc2Sc2ccc(Cl)cc2)ccc1O	1.1%
O=c1[nH]c2ccccc2n2c(-c3ccccc3)nnc12	84.1% (active)
CCCn1c(=N)c(S(=O)(=O)c2ccccc2)cc2c(=O)n3ccccc3nc21	-6.9%
O=C(c1ccccc1)c1cc2ccc(O)cc2oc1=O	-8.4%
CCCCCCc1cc2cc(S(=O)(=O)c3ccc(Cl)cc3)c(=O)oc2cc1O	12.2%
COCCCn1c(=O)/c(=C\c2ccc(OC(F)F)c(OC)c2)s/c1=C(/C#N)C(=O)NCCOC	-12.1%
c1cc2c(cc1-c1csc(NNC3=NCCCCC3)n1)OCCO2	-4.3%
Cn1c(C(=O)NCCC2=CCCCC2)cc2c(=O)n3ccccc3nc21	34.3%
CCc1cc2c(COC(=O)c3c(C)noc3C)cc(=O)oc2cc1O	-33.2%
COc1ccccc1NC(=O)c1cc2ccccc2o/c1=N\O	30.6%
N#Cc1c(NC(=S)NC(=O)c2ccccc2)sc2c1CCN(CCc1ccccc1)C2	52% (active)
NS(=O)(=O)c1ccc(NC(=O)COC(=O)c2c3c(nc4ccccc24)/C(=C\c2ccc4c(c2)OCO4)CCC3)cc1	-24.4%
C=CCn1c(=N)c(C(=O)NCCCOC)cc2c(=O)n3cccc(C)c3nc21	2.9%
CC(=O)N(C)/C=C1\Sc2ccccc2C1=O	6.4%
CCOC(=O)c1sc(-c2ccc(Cl)cc2)nc1O	-7.6%

Compound	inhibition
COc1ccc(C2c3ccc(O)cc3Oc3ncn(CC(C)C)c(=N)c32)cc1 (stereo not given)	-6.8%
COCc1cc(=O)n2c([nH]c3ccccc32)c1C#N	38.4%
O=C1C=CC(=O)N1c1cccc(-c2ccccc2)c1	-6.3%
COc1ccc(/C=C2/C(=O)ON=C2c2ccccc2)cc1OC	-3.7%
COc1ccc2nc(Nc3sc4c(c3C(N)=O)CCCC4)sc2c1	45.1%
COc1ccccc1NC(=O)c1cc2ccc(O)cc2o/c1=N\O	-13.2%
CCOC(=O)c1cc2c(=O)n3ccccc3nc2n(Cc2ccco2)c1=NC(=O)c1ccc(OC)cc1	-16.9%
O=C(O)CSc1c2c(nc3cc(C(=O)N4CCOCC4)ccc13)CCCC2	-4.9%
Cc1cccn2c(=O)c3cc(C#N)c(=NC(=O)c4ccco4)n(Cc4ccco4)c3nc12	-9.7%
c1ccc(-c2nc(N3CCCCC3)nc3ccccc23)cc1	25.8%
CC(=O)N=c1c(C#N)cc2c(=O)n3cccc(C)c3nc2n1CCCOC(C)C	-10.3%
CCN1C2=C(C(=O)CCC2)C(c2ccc(O)c(Br)c2)C2=C1CCCC2=O	19.7%
Cc1cc(N2C(=O)C=CC2=O)c([N+](=O)[O-])cc1C	52.7% (active)
CCCn1c(=NC(=O)c2c(-c3c(F)cccc3Cl)noc2C)c(C(=O)OCC)cc2c(=O)n3ccccc3nc21	-16.8%
COc1cc(/C=N/N2CCN(C3c4ccccc4-c4ccccc43)CC2)cc(OC)c1O	33.8%
CC(C)OCCCn1c(=N)c(C(N)=S)cc2c(=O)n3ccccc3nc21	49.7%
COc1cc(N2C(=O)C=CC2=O)c(OC)cc1Cl	-8.5%
CC(C)OC(=O)c1c2nc3ccccc3nc2n2c1[nH]c(=O)c1ccccc12	-203%
Cc1cccn2c(=O)c3cc(C(=O)NCC4CCCO4)c(=N)n(CCN4CCOCC4)c3nc12 (stereo not given)	11.3%
CCOC(=O)c1cc2c(=O)n3ccccc3nc2n(Cc2ccccc2)c1=N	41.8%
CCCN1C2=C(C(=O)CCC2)C(c2ccc(O)c(Br)c2)C2=C1CCCC2=O	24.4%
O=C(Cc1nc2ccccc2s1)c1ccc(O)cc1O	15.1%
CCn1c(=N)c(S(=O)(=O)c2ccccc2)cc2c(=O)n3ccccc3nc21	-19.8%

Compound	inhibition
O=C(Nc1nc2c(s1)CN(Cc1ccccc1)CC2)C1CCC1	43%
Cc1cc(Nc2ccccc2)nc2cc(O)ccc12	15.5%
COP(=O)(CC(=O)c1ccccc1)CC(=O)c1ccccc1	-7.7%
N=c1c(C(=O)NCc2ccco2)cc2c(=O)n3ccccc3nc2n1Cc1ccccc1	65% (active)
Cn1c(=O)nc2n(Cc3ccccc3)c3ccccc3cc-2c1=O	36.1%
CCOC(=O)Cc1csc(/N=C/c2c(O)n(-c3ccc(C)c(C)c3)c(=O)c3ccccc23)n1	5%
N#Cc1c(NCCO)nc(NCc2ccccc2)c2c1CCN(Cc1ccccc1)C2	48.5%
Cc1cc(O)ccc1N/C=C(\C#N)c1nc2ccccc2o1	8%
COc1cc(-c2nnc(SCc3cc(=O)oc4cc(O)c(O)cc34)o2)cc(OC)c1OC	49.9%
C=CCNc1nc(NCc2ccccc2)c(C#N)c2c1CN(C)CC2	31.3%
O=C(c1ccccc1)c1ccccc1N1C(=O)C=CC1=O	28.3%
O=C1CCCC2=C1C(c1ccc(Br)cc1)c1c([nH]c(=S)[nH]c1=O)N2 (stereo not given)	42.6%
COc1cc2cc(C(=O)N3CCN(Cc4ccc5c(c4)OCO5)CC3)c(=O)oc2cc1OC	-6.8%
CNS(=O)(=O)c1ccc2nc(NC(=O)c3ccc(N4C(=O)CCC4=O)cc3)sc2c1	-3.6%
CC(C)N1CCc2c(sc(NC(=S)NC(=O)c3ccccc3)c2C#N)C1	21.2%
CN(C)CCNc1c2c(c(C#N)c3nc4ccccc4n13)CCCC2	21.3%
CCC(C)n1c(=N)c(C#N)cc2c(=O)n3cccc(C)c3nc21 (stereo not given)	-18.9%
CC(=O)N=c1c(C#N)cc2c(=O)n3cccc(C)c3nc2n1Cc1ccco1	-8.8%
Cc1cc(-c2nc3cccnc3s2)ccc1NS(=O)(=O)c1cccs1	-9.2%
Cc1cccn2c(=O)c(/C=C(\C#N)C(=O)NC3CCS(=O)(=O)C3)c(N3CC(C)OC(C)C3)nc12 (stereo not given)	-39.6%
O=C(O)c1c2c(nc3ccccc13)/C(=C/c1ccc(O)cc1)CC2	-6.6%
CC(=O)N=c1c(C#N)cc2c(=O)n3ccccc3nc2n1Cc1ccccc1	47.4%
Clc1ccc(C2=NN(c3ccccc3)C(c3ccco3)C2)cc1 (stereo not given)	37.8%

Compound	inhibition
CCCN1CCc2c(sc(NC(=S)NC(=O)c3ccccc3)c2C#N)C1	-14.1%
COc1ccc(OCCn2cc(/C=C(\C#N)C(=O)NCc3ccco3)c3ccccc32)cc1	-10.8%
CN(C)c1nc(-c2cccs2)cc(C(F)(F)F)c1C#N	-6.2%
Oc1c(C=NCc2ccccc2)sc2ccccc12	-12.8%
COc1c(O)ccc2c1CN1CCc3cc4c(cc3C1C2)OCO4 (stereo not given)	-9.6%
CCOc1ccc2nc(NCCNC(=S)NCCCN(C)C)c(C#N)cc2c1	-5.8%
COc1ccc(OC)c(N=c2ssnc2Cl)c1	-11.1%
CC1(C)CC(=O)C2=C(C1)Nc1ccccc1NC2	-9.5%
O=C(c1cc2ccccc2oc1=O)N1CCN(CCc2ccccc2)CC1	55.2% (active)
C=CCOc1ccc(C2C(C#N)=C(N)N(Nc3ccccc3)C3=C2C(=O)CCC3)cc1OC (stereo not given)	32.3%
Cc1cccn2c(=O)c3cc(C(=O)NCc4ccco4)c(=N)n(C(C)C)c3nc12	32.5%
N#Cc1cc2cc3c(cc2nc1NCCNC(=S)NCCCN1CCOCC1)OCO3	-18.1%
NNc1nc2sc3c(c2c(=O)n1C1CCCCC1)CCN(Cc1ccccc1)C3	-9.4%
Cc1cccn2c(=O)c3cc(C(=O)NCc4ccco4)c(=N)n(CCc4ccccc4)c3nc12	-9.3%
N=c1c(C(=O)NCc2ccc(F)cc2)cc2c(=O)n3ccccc3nc2n1Cc1cccnc1	48.7%
O=C(c1ccccc1)c1cnc(Nc2ccc(Cl)c(Cl)c2)s1	29.7%
Cc1cccn2c(=O)c3cc(S(=O)(=O)c4ccc(F)cc4)c(=N)n(Cc4ccco4)c3nc12	-6.5%
CCN1CCc2nc(SCC(=O)Nc3ccc(OC)cc3)c(C#N)cc2C1	20.7%
O=c1c2ccccc2sn1-c1nccs1	-7%
CC(C)Cn1c(N)c(C(=O)NCc2cccs2)c2nc3ccccc3nc21	17%
O=C1C2C3C=CC(CO)(O3)C2C(=O)N1c1ccc(-c2ccccc2)cc1 (stereo not given)	27.4%
